Experiment [1] in a line: Caspase-3/7 induction in HepG2 cells by small molecules, qHTS assay (AID 1346978). Also: nearly all actives have a fitted effect of over 15% in size. Also: potency is read from the fitted curve at half-maximal effect. A digest of the protocol: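 Wild-type HepG2 cells, 2,000/well, settled 5 hr at 37 C and 5% CO2, then compound-treated for 17 hr; caspase-3/7 activity read by luminescent Caspase-Glo 3/7 after 30 min at room temperature.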
Experiment [2] in a line: Caspase-3/7 induction in CHO-K1 cells by small molecules, qHTS cell viability counter screen (AID 1346979). Also: nearly all actives have a fitted effect of over 35% in size. Also: potency is read from the fitted curve at half-maximal effect. Put shortly:
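Multiplexed with Caspase-Glo 3/7 in CHO-K1 cells, this counter screen added CellTiter-Fluor after 16hr of compound exposure and recorded fluorescence 1hr later.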
For orientation: Quantitative high-throughput screening tests each substance at several concentrations.

Experiment [3] can be described thus: Caspase-3/7 induction in CHO-K1 cells by small molecules, qHTS assay (AID 1346980). Also: nearly all actives have a fitted effect of over 15% in size. Also: potency is read from the fitted curve at half-maximal effect. Put shortly:
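Wild-type CHO-K1 cells exposed to compounds for 17hr at 37 C, 5% CO2. Caspase-3/7 activity then measured by Caspase-Glo 3/7 luminescence after 30min at room temperature.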

A short description of experiment [4]: Caspase-3/7 induction in HepG2 cells by small molecules, qHTS cell viability counter screen (AID 1346981). Also: nearly all actives have a fitted effect of over 30% in size. Also: potency is read from the fitted curve at half-maximal effect. Put shortly:
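CellTiter-Fluor fluorescence measured viability in the same wells used for Caspase-Glo 3/7. HepG2 (wild type) at 2,000 cells/well were pre-incubated 5 hr, dosed, and given reagent at 16 hr, with 1 hr further at 37C.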

Experiment [5] addresses Nuclear receptor subfamily 1 group I member 2 (Homo sapiens) (UniProt O75469). Description: Human pregnane X receptor (PXR) small molecule agonists, qHTS assay (AID 1346982). Also: nearly all actives have a fitted effect of over 35% in size. Also: potency is read from the fitted curve at half-maximal effect. Put shortly: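 Agonist mode: luminescence from ONE-Glo after 24 h compound exposure at 37C in HepG2 cells carrying hPXR-responsive CYP3A4 luciferase, plated in charcoal-stripped serum medium 5 h beforehand.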

Experiment [6] has as its target Cytochrome P450 2D6 (Homo sapiens) (UniProt P10635). Nature of the experiment: Cytochrome P450 Family 2 Subfamily D Member 6 (CYP2D6) small molecule antagonists: luciferase reporter qHTS assay (AID 1671196). Also: nearly all actives have a fitted effect of over 50% in size. Also: potency is read from the fitted curve at half-maximal effect. As to activity change, negative = inhibition: series mostly up to about 120 µM. A digest of the protocol: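 CYP2D6 activity was followed as luminescence from its luciferin product after a 1 h NADPH-driven reaction at room temperature. Enzyme-substrate mix and compound were pre-incubated for 10 min, and the signal was read 20 min after adding detection reagent.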
(In general: A reporter such as luciferase makes a cellular process visible.)

Experiment [7] addresses Cytochrome P450 2C19 (Homo sapiens) (UniProt P33261). Description: Cytochrome P450 Family 2 Subfamily C Member 19 (CYP2C19) small molecule antagonists: luciferase reporter qHTS assay (AID 1671197). Also: nearly all actives have a fitted effect of over 65% in size. Also: potency is read from the fitted curve at half-maximal effect. As to activity change, negative = inhibition: series mostly up to about 120 µM. Put shortly:
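Quantitative high-throughput screen of the Tox21 library using CYP2C19 with proluciferin substrate. Reaction: NADPH regeneration, 37C, 1 h, after 10 min compound preincubation at room temperature. Readout: luminescence.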

Experiment [8] addresses Cytochrome P450 2C9 (Homo sapiens) (UniProt P11712). Nature of the experiment: Cytochrome P450 Family 2 Subfamily C Member 9 (CYP2C9) small molecule antagonists: luciferase reporter qHTS assay (AID 1671198). Also: nearly all actives have a fitted effect of over 50% in size. Also: potency is read from the fitted curve at half-maximal effect. As to activity change, negative = inhibition: series mostly up to about 120 µM. Put shortly:
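P450-Glo proluciferin substrate with CYP2C9 enzyme; 10 min RT preincubation, then NADPH regeneration 1 h at 37C; luciferin detection reagent 20 min RT, luminescence in relative luminescence units.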

In experiment [9] the target is Cytochrome P450 1A2 (Homo sapiens) (UniProt P05177). Description: Cytochrome P450 Family 1 Subfamily A Member 2 (CYP1A2) small molecule antagonists: luciferase reporter qHTS assay (AID 1671199). Also: nearly all actives have a fitted effect of over 50% in size. Also: potency is read from the fitted curve at half-maximal effect. As to activity change, negative = inhibition: series mostly up to about 120 µM. A digest of the protocol: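 Luminescence from luciferin formed by CYP1A2 from a proluciferin substrate, read 20 min after detection reagent. Compound was pre-incubated 10 min with enzyme-substrate, and reaction started with NADPH regeneration solution for 1 h at room temperature; furafylline control.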

For experiment [10], the target named is Cytochrome P450 3A4 (Homo sapiens) (UniProt P08684). Description: Cytochrome P450 Family 3 Subfamily A Member 4 (CYP3A4) small molecule antagonists: luciferase reporter qHTS assay (AID 1671201). Also: nearly all actives have a fitted effect of over 50% in size. Also: potency is read from the fitted curve at half-maximal effect. As to activity change, negative = inhibition: series mostly up to about 120 µM. A digest of the protocol:
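Room-temperature assay throughout: 10 min compound–enzyme/substrate preincubation, 1 h reaction after NADPH regeneration solution, 20 min detection. Luciferin formed from proluciferin substrate is quantified by luminescence.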

In experiment [11] the target is Nuclear receptor subfamily 1 group I member 2 (Homo sapiens) (UniProt O75469). Description: Human pregnane X receptor (PXR) activation by small molecules, qHTS assay (AID 1346985). Also: nearly all actives have a fitted effect of over 40% in size. Also: potency is read from the fitted curve at half-maximal effect. Put shortly: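 DPX-2 cells (HepG2 co-transfected with a PXR response element and a CYP3A4-promoter luciferase construct) were seeded at 2,000 per well, rested 5 hr at 37C, then exposed to DMSO-dissolved compounds for 24 hr. Activation was read as luciferase luminescence.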

Experiment [12] has as its target Voltage-gated inwardly rectifying potassium channel KCNH2 (Homo sapiens) (UniProt Q12809). Nature of the experiment: Human Ether-a-go-go-Related Gene (hERG) channel small molecule antagonists: fluorescence cell-based qHTS assay (AID 1671200). Also: nearly all actives have a fitted effect of over 50% in size. Also: potency is read from the fitted curve at half-maximal effect.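 As to activity change, negative = inhibition: hERG-expressing U2OS cells given a thallium stimulus after FluxOR II dye loading; series mostly up to about 77 µM.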 A digest of the protocol:
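Cell line hERG-U2OS; dye FluxOR II, 1 h RT dark; Tl+ stimulus; ex 480/em 540 nm, read each second for 2 min.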
(In general: Block of hERG is tested as a sign of cardiac risk.)

Experiment [13] addresses Nuclear receptor subfamily 1 group I member 2 (Homo sapiens) (UniProt O75469). Description: CYP3A4 induction through human pregnane X receptor (PXR) by small molecules, qHTS assay (AID 1346984). Also: nearly all actives have a fitted effect of over 40% in size. A digest of the protocol:
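Read-out is luminescence after One-Glo addition, following a 3 hr, 37C incubation with Luciferin-IPA CYP3A4 substrate (3uM final). Before that, compounds were on DPX-2 cells (HepG2 co-transfected with PXR element plus CYP3A4-promoter luciferase) for 24 hr at 37C.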

Experiment [14] concerns the target Nuclear receptor subfamily 1 group I member 2 (Rattus norvegicus) (UniProt Q9R1A7). Nature of the experiment: Rat pregnane X receptor (rPXR) activation by small molecules, qHTS assay (AID 1346983). Also: nearly all actives have a fitted effect of over 20% in size. As to conditions: rPXR luciferase reporter cells, One-Glo luminescence, 24 h; max activation: hits give high values. Put shortly:
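Cell-based rPXR activation assay: rPXR cells, 2,000 per well, rested 5hr at 37 C, then exposed to compounds in DMSO for 24 hr at 37 C. Luciferase activity read by One-Glo luminescence after 30 min at room temperature.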

SMILES strings stand for the structures. Several values for one entry are separate records, joined by “and”; a condition that tells them apart may be missing. Identical values can stand only once. Values without a mark were called inactive. Results filed as inconclusive are left out. Activity calls are given as the source filed them. Calls follow the shape of the dose curve; as a rule, active = well fitted curve in the direction sought with a large enough effect in the repeat runs; inconclusive = weak or mixed curves; inactive = no such curve, though single readings can be large; an effect the other way counts as inactive or inconclusive.
% is scaled to controls: 0 for no effect and ±100 for the full control effect.

Cytochrome P450 2D6 (Homo sapiens), sequence (P10635 whole entry, looked up): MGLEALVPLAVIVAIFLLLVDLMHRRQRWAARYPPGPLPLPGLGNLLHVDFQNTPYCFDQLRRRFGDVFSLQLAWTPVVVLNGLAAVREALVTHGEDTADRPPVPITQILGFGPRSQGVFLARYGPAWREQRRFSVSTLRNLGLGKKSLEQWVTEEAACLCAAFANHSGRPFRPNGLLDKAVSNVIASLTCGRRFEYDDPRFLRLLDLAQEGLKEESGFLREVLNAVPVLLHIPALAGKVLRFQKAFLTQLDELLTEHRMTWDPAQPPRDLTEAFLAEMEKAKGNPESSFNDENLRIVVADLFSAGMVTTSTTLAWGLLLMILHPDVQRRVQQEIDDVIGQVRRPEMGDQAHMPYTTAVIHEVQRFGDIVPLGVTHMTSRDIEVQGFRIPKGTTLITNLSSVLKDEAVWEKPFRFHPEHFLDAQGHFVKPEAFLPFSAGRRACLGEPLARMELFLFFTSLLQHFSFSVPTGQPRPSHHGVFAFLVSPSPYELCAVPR
Nuclear receptor subfamily 1 group I member 2 (Homo sapiens), sequence (O75469 whole entry, looked up): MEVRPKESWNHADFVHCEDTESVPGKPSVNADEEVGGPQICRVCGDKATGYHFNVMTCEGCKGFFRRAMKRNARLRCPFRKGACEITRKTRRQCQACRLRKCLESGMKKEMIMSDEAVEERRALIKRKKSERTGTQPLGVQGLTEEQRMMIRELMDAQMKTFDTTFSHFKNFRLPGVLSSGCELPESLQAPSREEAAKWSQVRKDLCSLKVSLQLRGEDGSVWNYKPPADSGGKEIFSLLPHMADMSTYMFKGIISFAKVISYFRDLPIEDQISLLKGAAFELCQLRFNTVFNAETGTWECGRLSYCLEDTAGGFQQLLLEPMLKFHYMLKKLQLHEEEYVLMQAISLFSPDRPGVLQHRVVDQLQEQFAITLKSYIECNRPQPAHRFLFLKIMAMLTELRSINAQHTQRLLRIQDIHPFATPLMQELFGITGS
Cytochrome P450 3A4 (Homo sapiens), sequence (P08684 whole entry, looked up): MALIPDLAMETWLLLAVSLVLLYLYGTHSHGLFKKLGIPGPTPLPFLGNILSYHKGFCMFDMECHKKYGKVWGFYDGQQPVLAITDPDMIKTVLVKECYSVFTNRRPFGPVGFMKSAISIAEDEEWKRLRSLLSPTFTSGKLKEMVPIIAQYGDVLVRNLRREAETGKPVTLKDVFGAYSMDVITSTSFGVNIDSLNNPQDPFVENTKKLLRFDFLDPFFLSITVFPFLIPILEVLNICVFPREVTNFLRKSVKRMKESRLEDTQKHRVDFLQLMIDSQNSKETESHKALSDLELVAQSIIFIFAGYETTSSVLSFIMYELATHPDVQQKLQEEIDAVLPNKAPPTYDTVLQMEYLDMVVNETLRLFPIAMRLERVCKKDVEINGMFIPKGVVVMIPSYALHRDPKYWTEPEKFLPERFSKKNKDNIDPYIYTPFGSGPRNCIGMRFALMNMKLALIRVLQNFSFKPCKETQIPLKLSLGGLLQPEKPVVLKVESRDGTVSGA
Cytochrome P450 2C9 (Homo sapiens), sequence (P11712 whole entry, looked up): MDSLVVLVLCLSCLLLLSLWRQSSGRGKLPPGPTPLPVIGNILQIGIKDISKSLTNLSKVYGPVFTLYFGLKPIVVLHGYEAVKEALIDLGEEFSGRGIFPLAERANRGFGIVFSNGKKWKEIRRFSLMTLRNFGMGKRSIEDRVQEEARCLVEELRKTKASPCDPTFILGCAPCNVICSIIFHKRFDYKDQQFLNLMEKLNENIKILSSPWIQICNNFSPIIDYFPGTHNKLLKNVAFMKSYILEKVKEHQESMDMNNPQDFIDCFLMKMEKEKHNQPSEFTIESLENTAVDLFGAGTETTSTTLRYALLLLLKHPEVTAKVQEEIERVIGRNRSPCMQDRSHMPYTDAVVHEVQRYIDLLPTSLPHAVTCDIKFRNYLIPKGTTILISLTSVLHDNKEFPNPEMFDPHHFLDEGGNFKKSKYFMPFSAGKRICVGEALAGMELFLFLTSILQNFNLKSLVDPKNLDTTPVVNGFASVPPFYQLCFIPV
Cytochrome P450 2C19 (Homo sapiens), sequence (P33261 whole entry, looked up): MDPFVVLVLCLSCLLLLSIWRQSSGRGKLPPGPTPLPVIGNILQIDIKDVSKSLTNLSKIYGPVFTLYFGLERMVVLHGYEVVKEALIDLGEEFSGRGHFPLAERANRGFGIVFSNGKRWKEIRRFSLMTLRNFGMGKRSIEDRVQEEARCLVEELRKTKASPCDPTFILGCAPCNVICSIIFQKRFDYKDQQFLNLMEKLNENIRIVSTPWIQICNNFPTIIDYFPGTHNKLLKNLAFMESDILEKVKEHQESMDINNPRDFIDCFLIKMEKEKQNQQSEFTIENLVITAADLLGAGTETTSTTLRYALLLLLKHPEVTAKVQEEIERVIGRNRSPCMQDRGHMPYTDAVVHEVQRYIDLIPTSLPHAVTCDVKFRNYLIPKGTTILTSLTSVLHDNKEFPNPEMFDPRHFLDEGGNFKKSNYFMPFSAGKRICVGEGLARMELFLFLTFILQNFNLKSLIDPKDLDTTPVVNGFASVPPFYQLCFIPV
Voltage-gated inwardly rectifying potassium channel KCNH2 (Homo sapiens), sequence (Q12809 whole entry, looked up): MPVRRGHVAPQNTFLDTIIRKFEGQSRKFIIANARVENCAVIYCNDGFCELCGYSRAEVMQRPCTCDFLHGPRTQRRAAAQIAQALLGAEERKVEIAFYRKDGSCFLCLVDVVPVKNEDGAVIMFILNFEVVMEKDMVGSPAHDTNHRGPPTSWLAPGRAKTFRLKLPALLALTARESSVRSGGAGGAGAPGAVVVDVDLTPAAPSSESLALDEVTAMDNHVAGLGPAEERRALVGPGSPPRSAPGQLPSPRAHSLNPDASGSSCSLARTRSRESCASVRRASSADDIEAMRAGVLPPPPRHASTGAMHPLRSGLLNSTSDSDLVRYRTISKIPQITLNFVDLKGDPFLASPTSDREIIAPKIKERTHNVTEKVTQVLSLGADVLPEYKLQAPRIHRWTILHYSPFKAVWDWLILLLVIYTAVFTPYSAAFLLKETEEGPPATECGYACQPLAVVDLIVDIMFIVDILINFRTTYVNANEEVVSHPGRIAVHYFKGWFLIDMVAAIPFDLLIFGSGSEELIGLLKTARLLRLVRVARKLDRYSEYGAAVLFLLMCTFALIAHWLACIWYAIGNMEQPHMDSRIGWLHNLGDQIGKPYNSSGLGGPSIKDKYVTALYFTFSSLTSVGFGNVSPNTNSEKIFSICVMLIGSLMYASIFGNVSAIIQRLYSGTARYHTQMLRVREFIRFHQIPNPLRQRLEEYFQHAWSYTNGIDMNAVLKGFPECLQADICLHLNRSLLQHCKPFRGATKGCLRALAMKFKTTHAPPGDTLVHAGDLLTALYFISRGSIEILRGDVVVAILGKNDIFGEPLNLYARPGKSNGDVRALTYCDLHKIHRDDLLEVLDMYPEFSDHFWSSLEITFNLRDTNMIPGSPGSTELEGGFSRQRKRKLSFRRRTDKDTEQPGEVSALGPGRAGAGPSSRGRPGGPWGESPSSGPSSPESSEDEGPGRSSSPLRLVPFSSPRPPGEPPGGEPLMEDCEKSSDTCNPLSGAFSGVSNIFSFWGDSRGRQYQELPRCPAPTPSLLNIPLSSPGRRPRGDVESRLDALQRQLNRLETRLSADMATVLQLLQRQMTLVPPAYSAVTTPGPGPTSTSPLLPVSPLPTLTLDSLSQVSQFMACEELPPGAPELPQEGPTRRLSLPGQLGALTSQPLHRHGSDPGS
Cytochrome P450 1A2 (Homo sapiens), sequence (P05177 whole entry, looked up): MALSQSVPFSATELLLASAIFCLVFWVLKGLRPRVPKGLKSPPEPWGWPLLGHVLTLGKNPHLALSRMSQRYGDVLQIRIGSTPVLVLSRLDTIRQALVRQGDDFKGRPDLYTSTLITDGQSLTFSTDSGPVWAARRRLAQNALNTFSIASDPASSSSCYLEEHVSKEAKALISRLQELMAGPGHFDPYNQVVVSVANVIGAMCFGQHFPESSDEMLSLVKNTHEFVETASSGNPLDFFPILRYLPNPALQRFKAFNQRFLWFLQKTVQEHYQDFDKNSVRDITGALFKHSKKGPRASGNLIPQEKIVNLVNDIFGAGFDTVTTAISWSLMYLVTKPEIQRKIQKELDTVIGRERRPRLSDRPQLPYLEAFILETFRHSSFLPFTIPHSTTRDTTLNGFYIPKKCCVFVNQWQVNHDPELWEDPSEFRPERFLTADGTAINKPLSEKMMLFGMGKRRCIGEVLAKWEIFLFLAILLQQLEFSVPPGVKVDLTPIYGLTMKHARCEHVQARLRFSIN
Nuclear receptor subfamily 1 group I member 2 (Rattus norvegicus), sequence (Q9R1A7 whole entry, looked up): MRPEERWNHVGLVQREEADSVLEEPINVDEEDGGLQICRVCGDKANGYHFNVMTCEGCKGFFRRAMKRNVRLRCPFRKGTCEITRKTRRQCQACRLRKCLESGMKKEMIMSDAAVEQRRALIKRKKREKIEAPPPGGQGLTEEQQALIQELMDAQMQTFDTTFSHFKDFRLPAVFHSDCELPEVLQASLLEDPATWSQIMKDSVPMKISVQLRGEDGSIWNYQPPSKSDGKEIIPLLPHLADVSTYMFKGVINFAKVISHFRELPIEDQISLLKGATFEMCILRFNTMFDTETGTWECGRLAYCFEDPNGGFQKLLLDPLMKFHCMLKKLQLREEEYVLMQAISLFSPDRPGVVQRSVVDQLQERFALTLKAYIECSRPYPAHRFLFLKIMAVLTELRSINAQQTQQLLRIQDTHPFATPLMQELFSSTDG

As for `C=C(C)C(=O)OCC[N+](C)(C)C`, the Potency result in [1], in [3], in experiment [4], in experiment [5], in experiment [6] and in experiment [7] was “inactive” each time. In addition, the Potency result in experiment [8] and in experiment [10] was “inactive” in each case. Further, the Potency was 68.3 µM (active) in [2] and 15.8 µM (active) in [9].
With `CC(=O)SC[C@@H](Cc1ccccc1)C(=O)NCC(=O)OCc1ccccc1`, the Potency result in [1], in experiment [2], in experiment [3], in [4], in [5] and in experiment [11] was “inactive” in each case. Besides, the Potency in [6] is 1.1 µM (active); in [7] it was 0.617 µM (active); in experiment [8], 3.47 µM (active).
For the compound `CN(C)C(=O)C1(N2CCCCC2)CCN(CC[C@@]2(c3ccc(Cl)c(Cl)c3)CN(C(=O)c3ccccc3)CCO2)CC1`, the Potency in experiment [1] is 45.4 µM (active); in experiment [2], 28.6 µM (active); in [3] it was 57.1 µM (active); in experiment [4], 50.9 µM (active); in [5], 20.3 µM (active); in experiment [6] it was 6.63 µM (active). In addition, the Potency in experiment [7] was 1.67 µM (active); in experiment [8], 37.3 µM (active); in [12], 11.5 µM (active); in [10], 0.744 µM (active). For the same compound, the Potency entry in experiment [9] was “inactive”.
Turning to `O=C(OC[C@H]1O[C@@H](OC(=O)c2cc(O)c(O)c(OC(=O)c3cc(O)c(O)c(O)c3)c2)[C@H](OC(=O)c2cc(O)c(O)c(OC(=O)c3cc(O)c(O)c(O)c3)c2)[C@@H](OC(=O)c2cc(O)c(O)c(OC(=O)c3cc(O)c(O)c(O)c3)c2)[C@@H]1OC(=O)c1cc(O)c(O)c(OC(=O)c2cc(O)c(O)c(O)c2)c1)c1cc(O)c(O)c(OC(=O)c2cc(O)c(O)c(O)c2)c1`, the caspase activation in experiment [1] is -2.85% [at 19 µM]. The Potency in [2] was 16.5 µM (active); in experiment [4] it was 18.5 µM (active); in experiment [11], 10 µM (active); in experiment [8], 21.5 µM (active). The caspase-3/7 activation in [3] is 0.641% [at 19 µM]. The activation in experiment [5] was -5.98% [at 19 µM]. Further, the Potency entry in [13] and in experiment [7] was “inactive” each time. Further, the figures for the activity change, negative = inhibition in experiment [6], in [12] and in [10] were -17.1% [at 23.6 µM], 1.88% [at 15.8 µM] and -11% [at 23.6 µM], respectively.
For `Cc1cc(C2CCCCC2)n(O)c(=O)c1`, the Potency entry in [1], in experiment [3], in experiment [4], in experiment [5], in experiment [13] and in experiment [11] was “inactive” each time. Further, the Potency entry in experiment [6], in experiment [8], in experiment [9], in experiment [12] and in experiment [10] was “inactive” throughout. Also, the Potency in experiment [2] is 23.7 µM (active).
As for `CCC1OCC(COc2ccc(Oc3ccccc3)cc2)O1` (centres undefined), the Potency result in experiment [1], in [2], in experiment [3], in [4], in [6] and in [10] was “inactive” each time. For the same compound, the Potency in experiment [5] is 34.4 µM (active); in experiment [7] it was 17.8 µM (active); in [9], 25.2 µM (active).
For the compound `CC(=O)N1CCN(c2ccc(OC[C@H]3CO[C@](Cn4ccnc4)(c4ccc(Cl)cc4Cl)O3)cc2)CC1`, the values for the Potency in experiment [1], in experiment [2] and in [4] were 68.6 µM (active), 27.3 µM (active) and 61.1 µM (active), respectively. Further, the Potency result in experiment [3], in experiment [5], in experiment [13] and in [11] was “inactive” each time. The max activation in [14] was -4.95%.
For the compound `COC(=O)C1=C(C)NC(C)=C(C(=O)OCC(C)C)C1c1ccccc1[N+](=O)[O-]` (centres undefined), the Potency entry in experiment [1] and in experiment [3] was “inactive” each time. For the same compound, the Potency in [2] was 61.1 µM (active) and 29.8 µM (active); in experiment [4], 54.5 µM (active).
In the case of `CCCC(c1cc(C(C)(C)C)c(O)cc1C)c1cc(C(C)(C)C)c(O)cc1C`, the Potency in experiment [1] is 24.6 µM (active); in experiment [2] it was 13.9 µM (active); in [4] it was 22 µM (active); in experiment [5] it was 1.96 µM (active); in [6], 28.6 µM (active); in experiment [8] it was 3.6 µM (active). The Potency in [10] was 5.09 µM (active). The Potency result in experiment [3] and in [12] was “inactive” in each case.
